Source: PubChem BioAssay
Values joined by “and” are separate entries in the source; they are usually repeats but may differ in a detail not shown here. Equal entries are not always repeated. Inconclusive results are not listed. Active and inactive are the calls of the source.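 Rule for the calls, unless noted: active = normalized viability below 100% at a tested concentration; inactive = the rest.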

Legend:
[1] = viability loss in pontine glioma line – cell-based, SU-DIPG-XVII, MIPE5.0, CellTiter-Glo, qHTS, dose response (AID 1347060; cut-off not given, nearly all actives have AC50 up to about 26 µM;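 for AC50: cells exposed to compound for 48 hours before viability readout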); details: CellTiter-Glo ATP luminescence
[2] = viability loss in pontine glioma line – cell-based, SU-DIPG-XIII, MIPE4.0, CellTiter-Glo, qHTS, dose response (AID 1347061; cut-off not given, nearly all actives have AC50 up to about 37 µM;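 note: cells exposed to compound for 48 hours before readout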); details: CellTiter-Glo ATP luminescence
[3] = viability loss in pontine glioma line – cell-based, JHH-DIPG-1, MIPE4.0, CellTiter-Glo, qHTS, dose response (AID 1347062; cut-off not given, nearly all actives have AC50 up to about 27 µM;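 for AC50: cells exposed to compound for two days before readout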); details: JHH-DIPG-1 viability, CellTiter-Glo ATP luminescence
[4] = viability loss in pontine glioma line – cell-based, SU-DIPG-IV, MIPE4.0, CellTiter-Glo, qHTS, dose response (AID 1347063; cut-off not given, nearly all actives have AC50 up to about 30 µM;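 note: compound exposure lasted 48 hours before the viability readout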); details: CellTiter-Glo ATP luminescence
[5] = viability loss in pontine glioma line – cell-based, SU-DIPG-XIII, MIPE5.0, CellTiter-Glo, qHTS, dose response (AID 1347064; cut-off not given, nearly all actives have AC50 up to about 23 µM;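 for AC50: cells exposed to compound for 48 hours before the viability read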); details: CellTiter-Glo ATP luminescence
[6] = growth inhibition of DIPG cells – cell-based, MIPE4.0 library, CellTiter-Glo luminescence, qHTS (AID 1347066; cut-off not given, nearly all actives have AC50 up to about 30 µM;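 note: cells exposed to compound for 48 hours before readout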); details: SU-DIPG-VI viability, CellTiter-Glo ATP luminescence
[7] = JHH-DIPG-1 glioma cell viability, MIPE5.0 library, CellTiter-Glo luminescence, qHTS (AID 1347067; cut-off not given, nearly all actives have AC50 up to about 26 µM;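 note: cells exposed to compound for 48 hours before readout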); details: JHH-DIPG-1 glioma viability, CellTiter-Glo ATP luminescence
[8] = growth inhibition of DIPG cells – cell-based, MIPE5.0 library, qHTS (AID 1347068; cut-off not given, nearly all actives have IC50 up to about 30 µM); details: SU-DIPG-XXV viability
[9] = compounds altering HSF1 focus formation in cells – imaging, Selleck Cancer Library (AID 1347162; in the data active = plate-normalised HSF1 focus index below about 0.46); details: human cells, HSF1 nuclear foci imaging, at 10 µM; SSMD: measured here: HSF1 foci SSMD mean; cell count: measured here: cell number; plate-normalised HSF1 focus index: stronger effect = lower value
[10] = viability loss in pontine glioma line – cell-based, SU-DIPG-XXV, MIPE5.0, CellTiter-Glo, qHTS, dose response (AID 1347065; cut-off not given, nearly all actives have AC50 up to about 26 µM;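 note: cells exposed to compound for 48 hours before ATP readout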); details: CellTiter-Glo ATP luminescence
[11] = viability loss with induced miR-34 in A549 – imaging, A549 dox-inducible miR-34, nuclei and caspase counts, primary screen (AID 1347080;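 active = compounds whose cell count with miR-34 switched on is under 0.7 times the count with it off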); details: A549 miR-34 inducible, Hoechst nuclei count, 48 h
[12] = MELAS cybrid and Rieske KO viability enhancers – cell-based, MELAS cybrids, Rieske KO mouse fibroblasts, CellTiter-Glo, primary screen (AID 1508586;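 active = mean z-score across replicates of 1.96 or higher in either the MELAS or the Rieske mutant cell line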;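 note: z relative to plate mean and SD of compound and empty wells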); details: low glucose
[13] = drug combination growth inhibition, ovarian cancer – cell-based, oncology-focused library, rucaparib conditional, profiling panel (AID 1508598); details: patient-derived ovarian cancer cells, CellTiter-Glo viability, 144 h, stronger effect = lower value
[14] = stronger effect = lower value, cell number ratio, induced over uninduced
[15] = measured here: relative caspase fold change +Dox/-Dox
[16] = measured here: total cells with miR-34 induction, stronger effect = lower value
[17] = measured here: total cells without miR-34 induction
[18] = MELAS cybrid survival, CellTiter-Glo 48 h, stronger effect = higher value
[19] = Rieske KO mouse fibroblast survival, CellTiter-Glo 72 h

C[Se]CCC(N)C(=O)O (centres undefined)
inactive: outcome [1] | outcome [2] | outcome [3] | outcome [4] | outcome [5] | outcome [6] | outcome [7] | outcome [8]

COc1ccc(CCN2CCN(CCCc3ccccc3)CC2)cc1OC
inactive: outcome [1] | outcome [2] | outcome [3] | outcome [4] | outcome [5] | outcome [6] | outcome [7] | outcome [8] | plate-normalised HSF1 focus index [9] 1.24
3.93: SSMD [9]
6890: cell count [9]

O=C(/C=C/c1cccnc1)NCCCCC1CCN(C(=O)c2ccccc2)CC1
7280: cell count [9]
active: AC50 [1] 11.8 nM | AC50 [2] 16.6 nM | AC50 [3] 4.18 nM | AC50 [4] 20.9 nM | AC50 [5] 1.86 nM | AC50 [10] 4.68 nM | AC50 [7] 4.17 nM
1.27: SSMD [9]
inactive: plate-normalised HSF1 focus index [9] 1.05

CNC(=O)c1ccc(C)c(-n2c(C)cc(OCc3ccc(F)cc3F)c(Br)c2=O)c1
inactive: outcome [1] | outcome [2] | outcome [3] | outcome [4] | outcome [5] | outcome [8] | fold change [11, 14] 0.88 | plate-normalised HSF1 focus index [9] 1.22 | z-score [12, 18] -0.398 | viability ([13]; at 0.000305 µM, OCI-C5x cells, with rucaparib 10 µM, 100% = cells with rucaparib alone) 104% | viability ([13]; at 0.000305 µM, OCI-C5x cells, without rucaparib) 124% | viability ([13]; at 0.000305 µM, OCI-P5x cells, with rucaparib 20 µM, 100% = cells with rucaparib alone) 115% | viability ([13]; at 0.000305 µM, OCI-P5x cells, without rucaparib) 115% | viability ([13]; at 0.00122 µM, OCI-C5x cells, with rucaparib 10 µM, 100% = cells with rucaparib alone) 110% | viability ([13]; at 0.00122 µM, OCI-C5x cells, without rucaparib) 124% | viability ([13]; at 0.00122 µM, OCI-P5x cells, with rucaparib 20 µM, 100% = cells with rucaparib alone) 107% | viability ([13]; at 0.00122 µM, OCI-P5x cells, without rucaparib) 105% | viability ([13]; at 0.00488 µM, OCI-C5x cells, with rucaparib 10 µM, 100% = cells with rucaparib alone) 105% | viability ([13]; at 0.00488 µM, OCI-C5x cells, without rucaparib) 102% | viability ([13]; at 0.00488 µM, OCI-P5x cells, with rucaparib 20 µM, 100% = cells with rucaparib alone) 112% | viability ([13]; at 0.00488 µM, OCI-P5x cells, without rucaparib) 111% | viability ([13]; at 0.0195 µM, OCI-C5x cells, without rucaparib) 113% | viability ([13]; at 0.0195 µM, OCI-P5x cells, with rucaparib 20 µM, 100% = cells with rucaparib alone) 114% | viability ([13]; at 0.0195 µM, OCI-P5x cells, without rucaparib) 107% | viability ([13]; at 0.0781 µM, OCI-C5x cells, with rucaparib 10 µM, 100% = cells with rucaparib alone) 101% | viability ([13]; at 0.0781 µM, OCI-C5x cells, without rucaparib) 106% | viability ([13]; at 0.0781 µM, OCI-P5x cells, with rucaparib 20 µM, 100% = cells with rucaparib alone) 108% | viability ([13]; at 0.0781 µM, OCI-P5x cells, without rucaparib) 108% | viability ([13]; at 0.313 µM, OCI-C5x cells, without rucaparib) 119% | viability ([13]; at 0.313 µM, OCI-P5x cells, with rucaparib 20 µM, 100% = cells with rucaparib alone) 112% | viability ([13]; at 0.313 µM, OCI-P5x cells, without rucaparib) 112% | viability ([13]; at 1.25 µM, OCI-C5x cells, without rucaparib) 112% | viability ([13]; at 1.25 µM, OCI-P5x cells, with rucaparib 20 µM, 100% = cells with rucaparib alone) 110% | viability ([13]; at 1.25 µM, OCI-P5x cells, without rucaparib) 108% | viability ([13]; at 5 µM, OCI-C5x cells, with rucaparib 10 µM, 100% = cells with rucaparib alone) 123% | viability ([13]; at 5 µM, OCI-C5x cells, without rucaparib) 129% | viability ([13]; at 5 µM, OCI-P5x cells, with rucaparib 20 µM, 100% = cells with rucaparib alone) 110% | viability ([13]; at 5 µM, OCI-P5x cells, without rucaparib) 105%
7630: cell count [9]
7360: cell count [11, 16]
-1.25: z-score [12, 19]
0.999: fold change [11, 15]
active: viability ([13]; at 0.0195 µM, OCI-C5x cells, with rucaparib 10 µM, 100% = cells with rucaparib alone) 97.8% | viability ([13]; at 0.313 µM, OCI-C5x cells, with rucaparib 10 µM, 100% = cells with rucaparib alone) 90.4% | viability ([13]; at 1.25 µM, OCI-C5x cells, with rucaparib 10 µM, 100% = cells with rucaparib alone) 91.7%
3.49: SSMD [9]
8370: cell count [11, 17]

NC(=O)c1cnc(-c2ccc(C3(N)CCC3)cc2)c(-c2ccccc2)c1
inactive: outcome [1] | outcome [2] | outcome [3] | outcome [4] | outcome [5] | outcome [8]

Cn1c(=O)n(-c2ccc(C(C)(C)C#N)cc2)c2c3cc(-c4cnc5ccccc5c4)ccc3ncc21
7130: cell count [9]
active: AC50 [1] 481 nM | AC50 [2] 2640 nM | AC50 [3] 4180 nM | AC50 [4] 23.5 nM | AC50 [5] 855 nM | AC50 [10] 135 nM | AC50 [7] 855 nM
inactive: plate-normalised HSF1 focus index [9] 0.984
-0.518: SSMD [9]

CS(=O)(=O)c1ccc(-c2cnc(N)c(C(=O)Nc3ccccc3)n2)cc1
0.481: fold change [11, 15]
4270: cell count [11, 17]
inactive: outcome [1] | outcome [2] | outcome [3] | outcome [4] | outcome [5] | outcome [6] | outcome [7] | outcome [8] | fold change [11, 14] 1.01 | z-score [12, 18] -0.286
0.758: z-score [12, 19]
4300: cell count [11, 16]

C=Cc1c(C)c2cc3nc(cc4[nH]c(cc5nc(cc1[nH]2)C(C)=C5CCC(=O)O)c(CCC(=O)OC)c4C)[C@@]1(C)C3=CC=C(C(=O)OC)[C@H]1C(=O)OC
active: AC50 [1] 11800 nM | AC50 [2] 743 nM | AC50 [3] 66.2 nM | AC50 [4] 105 nM | AC50 [5] 9340 nM | AC50 [6] 14800 nM

COc1ccc2c3n(c(=NC(=O)c4cccnc4)nc2c1OC)CCN3
-0.125: SSMD [9]
7610: cell count [9]
inactive: outcome [8] | plate-normalised HSF1 focus index [9] 0.991
active: AC50 [1] 1050 nM | AC50 [2] 13200 nM | AC50 [3] 8330 nM | AC50 [4] 1050 nM | AC50 [5] 742 nM | AC50 [10] 590 nM

Cc1ccc(C(=O)Nc2cccc(C(F)(F)F)c2)cc1Nc1nc(-c2cccnc2)nc2c1cnn2C
-0.539: z-score [12, 18]
3950: cell count [11, 17]
2.14: z-score [12, 19]
4020: cell count [11, 16]
inactive: outcome [2] | outcome [8] | fold change [11, 14] 1.02
1.01: fold change [11, 15]
active: AC50 [1] 16600 nM | AC50 [3] 18700 nM | AC50 [4] 16600 nM | AC50 [5] 18600 nM | AC50 [6] 23500 nM | AC50 [7] 20900 nM

COc1ccccc1N1CCN(CCN(C(=O)C2CCCCC2)c2ccccn2)CC1
inactive: outcome [1] | outcome [2] | outcome [3] | outcome [4] | outcome [5] | outcome [6] | outcome [8] | fold change [11, 14] 0.953 and 0.872 | z-score [12, 18] -0.378
0.882 and 0.761: fold change [11, 15]
0.432: z-score [12, 19]
8900 and 8750: cell count [11, 16]
9340 and 10000: cell count [11, 17]

Cc1ccc(C(=O)Nc2cccc(C(F)(F)F)c2)cc1-c1ccc2nc(NCCN3CCOCC3)ncc2c1
active: AC50 [1] 2350 nM | AC50 [2] 6620 nM | AC50 [3] 6620 nM | AC50 [4] 4690 nM | AC50 [5] 3720 nM | AC50 [10] 2090 nM | AC50 [7] 2950 nM

O=C(CN1C(=O)C2(CCCC2)NC[C@H]1c1cc(F)cc(F)c1)Nc1ccc2c(c1)C[C@@]1(C2)C(=O)Nc2ncccc21
inactive: outcome [1] | outcome [2] | outcome [3] | outcome [4] | outcome [10] | outcome [6] | outcome [7] | outcome [8]
